# A488 autofl: compound autofluorescence in A488 spectral region | AID 591 | max dye equivalency, M | hit rate 0.1% among 59,000 | compound autofluorescence, A488 spectral region, dye equivalency; Compound Type: qHTS ECL - MLSMR
#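 Autofluorescence read at ex 480/em 540 nm after 15 min RT in 100 mM Tris pH 8.0; compound signal normalized to A488 standard series on each plate, reported as dye-equivalent concentration at each test concentration.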
# Rhodamine autofl: rhodamine region autofluorescence; Rhodamine-region fluorescence, 547/598 nm, Tris buffer; active compounds read high; max dye-equivalent concentration, M; hit rate 0.05% among 59,000; in the data active = max dye-equivalent concentration above about 11 nM; inconclusive = between about 1.1 nM and that limit
#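 Steps: pin-transfer compounds into pH 8.0 Tris (100 mM), hold 15 min at room temperature, image with a 547/598 nm filter pair, and convert intensities to rhodamine-equivalent concentration using a six-point on-plate rhodamine series.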
# Texas Red fluor: Texas Red region autofluorescence; Compound fluorescence, Texas Red channel, 547/618 nm; active compounds read high; max dye-equivalent concentration, M; hit rate 0.06% among 59,000; AID 587; in the data active = max dye-equivalent concentration above about 10 nM; inconclusive = between about 1.1 nM and that limit
#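 Compound fluorescence was read after 15 min at room temperature in 100 mM Tris, pH 8.0, using 547 nm excitation and 618 nm emission across a concentration series. It was expressed as Texas Red dye-equivalent concentration from an on-plate standard curve.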
# Resorufin fluor: resorufin region autofluorescence; max dye-equivalent concentration, M; Compound fluorescence, resorufin region 547/598 nm, buffer; active compounds read high; AID 588; hit rate 0.04% among 59,000
#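 Intrinsic fluorescence profiled in the resorufin window (ex 547 nm, em 598 nm) after 15 min at room temperature in pH 8.0 Tris buffer (100 mM); responses normalized against a six-point resorufin standard series as dye-equivalent concentration.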
# A647 fluor: compound fluoresces in the A647 spectral region | max dye-equivalent concentration, M | 59,000 tested, under 10 active | AID 592 | Compound fluorescence, A647 channel (570/671 nm), Tris buffer;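 also: values scaled relative to a standard on each plate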
#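 Fluorescence read (570 nm ex, 671 nm em) after 15 min RT incubation of compounds in 100 mM Tris buffer, pH 8.0; values expressed as dye-equivalent concentration against a six-point A647 standard series on each plate.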
# Fluorescein fluor: compound fluoresces in the fluorescein spectral region; AID 593; hit rate 0.91% among 59,000; Compound autofluorescence, 480/540 nm, fluorescein-equivalent; active compounds read high; max fluorescein-equivalent concentration, M; in the data active = max fluorescein-equivalent concentration above about 10 nM; inconclusive = between about 1.1 nM and that limit
#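 Autofluorescence profiling; 100 mM Tris, pH 8.0; incubation 15 min at RT; ex/em 480/540 nm; result as fluorescein-equivalent concentration.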
# * = called active by the depositor; i = inactive; ? = inconclusive. Shown are actives, neighbours in structure and some others; about 0.96% of the full set was active somewhere. Unless noted, no rule for the calls is given here.
SMILES,A488 autofl,Rhodamine autofl,Texas Red fluor,Resorufin fluor,A647 fluor,Fluorescein fluor
COc1ccc(C2C=C(c3ccc(C)cc3)Nc3ncnn32)cc1 (configuration not stated),i,i,i,i,1.8e-09,1.06e-08M*
COc1ccc2cc(C(c3nnnn3CCc3ccccc3)N3CCC(O)CC3)c(=O)[nH]c2c1 (configuration not stated),i,2.4e-08M*,4.1e-08M*,1.29e-08M*,1.2e-09,1.44e-08M*
CCCC(=O)Nc1ccc(NC(=O)c2ccccc2Cl)nc1,i,i,i,i,1e-09,1.1e-08M*
OCCN(CCO)c1nc(N2CCCCC2)c2nc(N(CCO)CCO)nc(N3CCCCC3)c2n1,2.93e-08M*,i,i,i,3.38e-08,6.68e-07M*
CN1CCC(OC(=O)COc2ccc(C(C)(C)C)cc2)CC1,?,i,i,i,1e-09,2.99e-08M*
O=C(O)CCc1c2ccc(=O)c(O)c-2oc2c(O)c(O)ccc12,i,i,i,i,1e-09,1.14e-08M*
CCN1CCN(c2nc3ccccc3nc2C(C#N)C(=O)OCc2ccccc2)CC1 (configuration not stated),i,i,i,i,6.6e-09,?
C=CCNC(=O)C(C#N)c1nc2ccccc2nc1N1CCN(Cc2ccccc2)CC1 (configuration not stated),?,i,i,i,1e-09,5.57e-08M*
O=c1oc2c(CN3CCCCC3)c(O)ccc2cc1-c1nc2ccccc2[nH]1,1.4e-07M*,i,i,i,1e-09,2.83e-06M*
Cc1cccc(N=c2oc3cc(O)ccc3cc2C(N)=O)c1,i,i,i,i,1.87e-08,1.21e-08M*
CNC(=O)[C@@H]1O[C@@H](n2cnc3c(NCc4cccc(I)c4)ncnc32)[C@H](O)[C@@H]1O,i,i,?,i,1e-09,?
COc1ncc2nc(-c3cccs3)c(=O)n(CCC#N)c2n1,i,i,i,i,1.36e-08,?
CN(C)c1ncc2nc(-c3cccs3)c(=O)n(C)c2n1,i,i,i,i,1.51e-08,1.46e-08M*
C[C@H](N)C(=O)OC(C)(C)Cc1ccc(Cl)cc1,i,i,i,i,1.98e-08,?
COc1ccc2c(c1)[C@]1(C)CCC[C@](C)(CO)[C@@H]1CC2,i,i,i,i,1e-09,i
CN(C)c1ncc2nc(-c3cccs3)c(=O)n(CCC#N)c2n1,?,i,i,i,9.3e-09,3.65e-08M*
CC(=O)[C@H]1CC[C@@H]2[C@]1(C)CC=C1[C@]23C=C[C@]2(C[C@H](O)CC[C@@]12C)[C@H](C(=O)O)[C@@H]3C(=O)O,i,i,i,i,1e-09,?
O=C(Cn1ccccc1=O)c1cccs1,i,i,i,i,1e-09,i
CN1CC=C2C(C#N)=C(N)C(C#N)(C#N)C(Cc3ccccc3)C2C1 (configuration not stated),?,i,?,i,2e-09,3.71e-08M*
C[C@@]12C[C@H](O)[C@@H]3[C@H](CCC4=CC(=O)CC[C@]43C)[C@H]1CC[C@@H]2c1csc(-c2ccccc2)n1,i,i,i,i,1e-09,i
CC[C@@H]1OC(=O)[C@@H](C)[C@H](O[C@@H]2C[C@@](C)(OC)[C@@H](O)[C@H](C)O2)[C@H](C)[C@H](O[C@@H]2O[C@@H](C)C[C@@H](N(C)C)[C@H]2O)[C@@](C)(O)C[C@H](C)C(=O)[C@@H](C)[C@H](O)[C@@]1(C)O,i,i,i,i,1.88e-08,?
CCOc1ccc2nc(NS(=O)(=O)c3ccc4c(c3)n(C)c(=O)n4C)sc2c1,i,i,i,i,1e-09,1.17e-08M*
COc1cc(C2C3CN(C)CC=C3C(C#N)=C(N)C2(C#N)C#N)ccc1OC(C)C (configuration not stated),?,i,i,i,8.6e-09,3.61e-08M*
CCOc1ccc(C2C=C(c3ccc(F)cc3)Nc3ncnn32)cc1 (configuration not stated),i,i,?,i,4.8e-09,?
O=C(CN1C(=O)c2cccc3cccc1c23)N1CCN(c2ccccc2)CC1,i,i,i,i,2.9e-09,i
SMILES,A488 autofl,Rhodamine autofl,Texas Red fluor,Resorufin fluor,A647 fluor,Fluorescein fluor
O=C(O)CCC/C=C\C[C@H]1[C@@H](/C=C\[C@@H](O)C2Cc3ccccc3C2)[C@H](F)C[C@H]1O,i,i,i,i,6.2e-09,i
CCOC(=O)C1=C(C)NC(C)=C(C(=O)OC)[C@H]1c1cccc(Cl)c1Cl,i,i,i,i,1.03e-08,?
CC(C)(C)[C@@]1(O)CCN2C[C@@H]3c4ccccc4CCc4cccc(c43)[C@@H]2C1,i,i,i,i,6.4e-09,?
CCOc1ccc(C2C(C#N)=C(N)SC(N)=C2C#N)cc1OC,i,i,i,i,3.78e-08,?
Cn1ncc(N=Cc2ccccc2O)c1C(=O)Nc1ccccc1,i,i,i,i,7.56e-08,i
Cc1ccccc1-n1c(=O)/c(=C\c2ccco2)s/c1=C(/C#N)C(=O)Nc1ccccc1,i,i,i,i,1e-09,1.37e-08M*
CCOC(=O)CCSc1nc(C)cc(C(F)(F)F)c1C#N,i,i,i,i,1e-09,1.48e-08M*
CCOC(=O)C1=C(C)NC(C)=C(C(=O)OC)[C@@H]1c1cccc(Cl)c1Cl,i,i,i,i,4.01e-08,?
CCN(CC)c1nc2ccccc2nc1C(C#N)C(=O)NCCc1ccccc1 (configuration not stated),?,i,?,i,1.48e-08,1.13e-07M*
NC(=O)C1=CN([C@@H]2O[C@@H](COP(=O)(O)OP(=O)(O)OC[C@@H]3O[C@H](n4cnc5c(N)ncnc54)[C@@H](OP(=O)(O)O)[C@@H]3O)[C@H](O)[C@@H]2O)C=CC1,i,i,i,i,4.87e-08,?
CC1=c2c(oc3cc(O)c(Nc4c(C)cc(O)cc4O)c(C)c23)=CC(=O)C1=Nc1c(C)cc(O)cc1O,i,1.17e-07M*,2.63e-07M*,7.41e-08M*,9.94e-08,1.47e-08M*
C=C1CC[C@H]2C(C)(C)[C@H](O)CC[C@]2(C)[C@@H]1COc1ccc2ccc(=O)oc2c1,i,i,i,i,2.6e-09,i
NC(N)=N[C@H](CCC(=O)O)C(=O)O,i,i,i,i,5.75e-08,?
CCOC(=O)c1c(C)[nH]c(C)c1C(=O)Cn1nnc(-c2ccccc2C)n1,i,i,i,i,1e-09,1.01e-08M*
COC(=O)c1ccc2c(c1)SC1=C(CCCC1=O)N2,?,2e-08M*,2.13e-08M*,1.86e-08M*,6.82e-08,5.27e-08M*
CC(=O)Nc1ccc(N=Cc2nc(-c3ccc(C)cc3)oc2O)cc1,i,i,i,i,1e-09,1.58e-08M*
CC(C)OC(=O)c1nn2c(C(F)(F)F)cc(-c3ccc(Br)o3)nc2c1Br,i,i,i,i,5.27e-08,1.65e-08M*
CCCn1c(=NC(=O)c2ccco2)c(C(=O)OCC)cc2c(=O)n3ccccc3nc21,i,i,i,i,1e-09,i
CCOC(=O)N1CCN(C2=Nc3cccc4cccc2c34)CC1,?,i,i,i,1e-09,4.8e-08M*
CCN(CC)c1ccc2cc(NC(=O)CCC(=O)O)c(=O)oc2c1,1.23e-08M*,i,i,i,1e-09,2.23e-07M*
Nc1nc(Nc2ccccc2)nc2c1ncn2[C@@H]1O[C@@H](CO)[C@H](O)[C@@H]1O,i,i,?,i,3.1e-09,?
COc1ccc(CCN(C)CCC[C@@](C#N)(c2cc(OC)c(OC)c(OC)c2)C(C)C)cc1OC,i,i,i,i,3.68e-08,?

# Source: PubChem BioAssay
